GIRK2 activator = Activates human GIRK2-containing potassium channels; HEK293 GIRK2/NPY4 cells, thallium flux fluorescence; activation (% efficacy), % for hits at 37.5 µM; 34,000 tested, under 10 active; P48051; AID 1259324;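 active = primary screen hit, no activity in plain HEK293 cells, and in GIRK2-only cells above 5% efficacy rising with concentration; inactive = the rest, including fluorescent compounds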;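 note: efficacy is normalized control-subtracted fluorescence 15 s after thallium addition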
Target sequence (P48051 whole entry, looked up): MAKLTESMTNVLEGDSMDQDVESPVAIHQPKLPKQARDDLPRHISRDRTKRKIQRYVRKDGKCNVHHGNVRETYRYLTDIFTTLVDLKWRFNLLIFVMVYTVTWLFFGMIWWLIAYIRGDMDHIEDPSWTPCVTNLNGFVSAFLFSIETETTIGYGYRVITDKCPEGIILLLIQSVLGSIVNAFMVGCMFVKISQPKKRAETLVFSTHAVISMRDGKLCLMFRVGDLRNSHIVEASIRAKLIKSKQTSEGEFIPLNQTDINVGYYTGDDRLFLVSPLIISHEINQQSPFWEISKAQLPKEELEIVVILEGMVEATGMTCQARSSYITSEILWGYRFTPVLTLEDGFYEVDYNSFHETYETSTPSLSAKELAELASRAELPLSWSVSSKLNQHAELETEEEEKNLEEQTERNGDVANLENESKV
AMPAR-TARP mod = modulators of AMPA receptor GluA2-stargazin complexes; actives 3.5% (n = 40,000); O88602+P19491; calls only at 30 µM; AID 1259245; HEK293 GluA2+stargazin, membrane potential dye (FDSS), glutamate EC50; hits were called plate by plate, in both directions;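 active = any of four per-well response measures lying three or more SD from its plate-wide compound average, in either direction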
A number is an active result; 0 = inactive; - = no result shown; + = active, no number; ! = not active in a repeat; [ ] = another dose, or the depositor's remark. The sample as a whole holds a higher share of hits than the screen did.

SMILES	GIRK2 activator	AMPAR-TARP mod
CN(C1CCCC1)S(=O)(=O)c1ccc(C(=O)Nc2nc3ccccc3s2)cc1	-	0
COc1cccc(C(CNC(=O)C(=O)Nc2ccccc2C#N)N2CCOCC2)c1 (stereo not given)	0	0
COc1ccccc1N1CC(C)Cn2c1nc1c2c(=O)n(Cc2ccc(C)cc2)c(=O)n1C (stereo not given)	-	+
O=S(=O)(/C=C/c1ccccc1)N1CCN(c2ccc3nnc(-c4ccco4)n3n2)CC1	0	+
COc1ccc(S(=O)(=O)CCC(=O)Nc2nc3ccc(Br)cc3s2)cc1	0	+
CN(C)CCN(C(=O)CCCS(=O)(=O)c1ccc(F)cc1)c1nc2ccc([N+](=O)[O-])cc2s1	-	+
N#Cc1ccccc1Cn1cc(-c2nc(-c3cnccn3)no2)ccc1=O	0	+
C=CCN1C(=O)/C(=C\C=C2/SCCN2C)SC1=S	-	+
O=S(=O)(NCC(O)(c1ccco1)C1CC1)c1cccc(C(F)(F)F)c1 (stereo not given)	0	+
COc1ccc(OC)c(COCC(O)CN2C(C)CCCC2C)c1 (stereo not given)	0	0
CCc1ccc(S(=O)(=O)N2CCN(c3ccc4nnc(-c5ccco5)n4n3)CC2)cc1	0	0
CC(c1ccccc1)n1c(C2CC(=O)N(Cc3ccccc3)C2)nc2ccccc21 (stereo not given)	-	+
COc1ccc(OC)c(-c2ccc(SCC(=O)NC3CCCC3)nn2)c1	0	0
CC1CCN(CC(O)COCCOc2ccc(Cl)cc2)CC1 (stereo not given)	-	+
COc1ccc(CNC(=O)c2ccc(NC(=O)Cn3c(C)cc(C)c(C#N)c3=O)cc2)c(OC)c1	0	+!
CCCOc1ccc(S(=O)(=O)N2CCCCC2)cc1C	-	0
CCc1cccc2sc(N(Cc3ccncc3)C(=O)c3ccc(C#N)cc3)nc12	0	+
OCc1nc2ccccc2n1Cc1c(F)cccc1Cl	-	0
CCOc1cccc2sc(N(Cc3ccccn3)C(=O)c3nn(C)cc3C)nc12	0	+
CC(=O)N1CCc2c(sc(NC(=O)c3ccno3)c2-c2nc3ccccc3s2)C1	-	0
CCNc1cc(NCCNS(=O)(=O)c2ccc(OC)cc2OC)nc(C)n1	0	-
CCOC(=O)N1CCc2nc(NC(=O)c3cccs3)sc2C1	0	0
COc1cc(OC)cc(C(=O)NCC2(c3ccccc3)CCOCC2)c1	0	0
Cc1nnsc1C(=O)Nc1ccc2c(c1)CC(=O)N2C	0	+
COc1ccc(S(=O)(=O)NCc2ccccc2)cc1N(C)S(C)(=O)=O	-	0
SMILES	GIRK2 activator	AMPAR-TARP mod
COc1ccccc1C(=O)CN1CCN(S(=O)(=O)c2cc(Cl)ccc2OC)CC1	-	0
COc1cccc(C(=O)CSc2cc(N3CCOCC3)ncn2)c1	0	0
COc1ccc2nc(-c3ccc(C)c(NS(=O)(=O)c4cc(C)ccc4OC)c3)cn2n1	0	-
O=C(C1CC1)N1CCc2ccc(NS(=O)(=O)c3ccc(Cl)cc3)cc21	0	0
COC(=O)C1=C(C)N(C)C(=O)NC1c1ccc(OCc2ccccc2)cc1 (stereo not given)	-	0
CC(C)Sc1cccc(C(=O)Nc2sccc2C#N)c1	-	+
CC(C)(C)c1ccc(OC(=O)N2CCOCC2)cc1	-	0
O=C(NCCCN1CCCC1=O)C(=O)NCc1ccc2c(c1)OCO2	0	0
CN(C)S(=O)(=O)N1CCC2(CC1)CC(=O)c1ccccc1O2	0	0
Cc1nc2ccccc2c(=O)n1-c1ccc(F)c(NC(=O)COc2ccccc2)c1	0	0
O=C1CC(NC(=O)NCc2cccs2)CN1 (stereo not given)	0	-
CCOc1ccc(S(=O)(=O)NCCn2nc(-c3ccc(OC)cc3)ccc2=O)c(OCC)c1	-	0
CCS(=O)(=O)NCC1(c2cccs2)CCOCC1	0	+
Cc1oc(-c2ccccc2)nc1COC(=O)c1nnn(-c2ccc(Cl)cc2)c1C	-	0
COc1cccc(C(=O)Nc2nnc(-c3ccc(Br)s3)o2)c1	0	0
CN(Cc1nc2ccccc2n1Cc1ccc(C(C)(C)C)cc1)C(=O)c1ccco1	0	-
COc1ccc(-c2ccc(=O)n(Cc3cc(C)ccc3C)n2)cc1	0	+
O=S(=O)(c1ccc(Cl)cc1)N1CCC(c2nc(-c3ccc(C(F)(F)F)cc3)no2)CC1	0	-
Cc1nnsc1C(=O)N1CCN(c2ccc(-c3ccccn3)nn2)CC1	0	0
O=C(NCC(F)(F)F)C1CCN(C(=O)CSCc2ccccc2)CC1	0	-
CS(=O)(=O)N1CCC(CNC(=O)C2CCCCC2)CC1	0	+
O=C(Nc1sc2ccccc2c(=O)c1-c1ccc(Br)cc1)c1ccco1	0	0
CCc1nc2ccccc2n1CCOc1ccccc1	-	0
COc1ccc(CCNC(=O)Nc2ccccc2NC(=O)c2ccco2)cc1	0	-
COC(=O)c1sc2ccccc2c1NC(=O)C1CCCCC1	-	+
O=C(CCn1nc(-c2ccc(Cl)cc2)c2ccccc2c1=O)NC1CCCCC1	-	+

Screening results from PubChem BioAssay.
